# Measurements taken from PubChem BioAssay.
# Calls of active or inactive are those of the source. No rule for the calls is given here.
# Tested on: Aerobactin synthetase IucA (Klebsiella pneumoniae, hypervirulent)
# Test: IucA enzyme inhibition, biochemical, LOPAC library, absorbance readout (AID 1346212);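 also: 100% = no compound wells and 0% = no enzyme wells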
# Details: IucA enzyme assay, absorbance (OD) readout; hits give low values;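 tested at 8 µM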
row,SMILES,remaining activity
1,N=C(N)SCCc1cccc(CCSC(=N)N)c1,110% (inactive)
2,COc1ccc(NC(=O)c2ccc(-c3ccc(-c4noc(C)n4)cc3C)cc2)cc1N1CCN(C)CC1,112% (inactive)
3,O=S(=O)(c1cccc2c(Cl)cccc12)N1CCCNCC1,110% (inactive)
4,CN1C2CCC1CC(OC(=O)c1c[nH]c3ccccc13)C2 (stereo unspecified),97.7% (inactive)
5,CC(=O)[C@H]1CC[C@H]2[C@@H]3CCC4=CC(=O)CC[C@]4(C)[C@H]3CC[C@]12C,123% (inactive)
6,CC(C)Oc1cccnc1N(C)C1CCN(Cc2ccc(I)cc2)CC1,97.8% (inactive)
7,OC[C@H]1NC[C@@H](O)[C@@H]1O,102% (inactive)
8,Cc1cc2c(cc1Cl)N(C(=O)Nc1ccc(Oc3cccnc3C)nc1)CC2,103% (inactive)
9,C[C@]12CCC(=O)C=C1CC[C@@H]1[C@@H]2C(=O)C[C@@]2(C)[C@H]1CC[C@]2(O)C(=O)CO,105% (inactive)
10,CCCC(=O)NCCc1c2n(c3ccc(OC)cc13)Cc1ccccc1-2,89.8% (inactive)
11,CCN(CC)CC#CCOC(=O)C(O)(c1ccccc1)C1CCCCC1 (stereo unspecified),118% (inactive)
12,CN(C)c1cc2c(Nc3ccc4c(cnn4Cc4ccccc4)c3)ncnc2cn1,115% (inactive)
13,CCCCCCCC/C=C\CCCCCCCC(=O)O,119% (inactive)
14,c1ccc2c(c1)CCC[C@H]2Nc1nc2ccccc2[nH]1,109% (inactive)
15,COc1ccccc1N1CCN(CC(O)COc2cccc3ccccc23)CC1 (stereo unspecified),96.1% (inactive)
16,OCc1cc(C(O)CNCCCCCCOCCCCc2ccccc2)ccc1O (stereo unspecified),122% (inactive)
